# Laboratory results as given in PubChem BioAssay (NCI).
# This is part of a sample that, as a whole, favours compounds with a hit. Of some 79,000 tested, about 15% had one in any assay. Active and inactive are the calls of the source. Rule as the data show it: active = growth inhibition above about 70%; inactive = the rest.
# Tests used:
# [1] = NCI Yeast Anticancer Drug Screen. Data for the rad50 strain (AID 155);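 also: 0% = growth of vehicle-only cultures of the same strain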; details: S. cerevisiae rad50 strain growth inhibition, active compounds read high
# Procedure, shortened: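 Vehicle-treated cultures provide the reference for the growth inhibition reported for compound-exposed, repair-deficient yeast.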
# [2] = NCI Yeast Anticancer Drug Screen. Data for the mec2-1 strain (AID 157); details: S. cerevisiae mec2-1 strain, active compounds read high
# Procedure, shortened: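 Mutant yeast (mec2-1) grown with compound; growth inhibition relative to vehicle control reported.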
# [3] = NCI Yeast Anticancer Drug Screen. Data for the sgs1 mgt1 strain (AID 161);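 also: 0% = growth of cultures given vehicle only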; details: S. cerevisiae sgs1 mgt1 strain, active compounds read high
# Procedure, shortened: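 Compounds are added to genetically altered yeast, and growth is compared with cultures given vehicle alone to give percent inhibition.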
# [4] = NCI Yeast Anticancer Drug Screen. Data for the cln2 rad14 strain (AID 165);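 also: 0% = growth equal to vehicle treated cultures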; details: S. cerevisiae cln2 rad14 strain, active compounds read high
# Procedure, shortened: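 Readout is yeast growth inhibition versus vehicle-treated controls, using a strain with cln2 and rad14 alterations exposed to compound.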
# [5] = NCI Yeast Anticancer Drug Screen. Data for the bub3 strain (AID 167); details: S. cerevisiae bub3 mutant strain, active compounds read high
# Procedure, shortened: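 Mutant yeast screening strain plus compound; vehicle-treated cultures serve as the 0% inhibition reference.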
# [6] = NCI Yeast Anticancer Drug Screen. Data for the mlh1 rad18 strain (AID 175); details: S. cerevisiae mlh1 rad18 strain growth inhibition, active compounds read high
# Procedure, shortened: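 Genetically defined yeast (DNA repair-deficient) exposed to compounds; growth inhibition determined relative to vehicle.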
# [7] = at 5.0 µM (retest, dose inferred, filed as 0.5)
# [8] = at 50.0 µM (retest, dose inferred, filed as 5.0)
Compound,"growth inhibition [1, 7]","growth inhibition [1, 8]",growth inhibition ([1]; at 50.0 µM),"growth inhibition [2, 7]","growth inhibition [2, 8]",growth inhibition ([2]; at 50.0 µM),"growth inhibition [3, 7]","growth inhibition [3, 8]",growth inhibition ([3]; at 50.0 µM),"growth inhibition [4, 7]","growth inhibition [4, 8]",growth inhibition ([4]; at 50.0 µM),"growth inhibition [5, 7]","growth inhibition [5, 8]",growth inhibition ([5]; at 50.0 µM),"growth inhibition [6, 7]","growth inhibition [6, 8]",growth inhibition ([6]; at 50.0 µM)
CC1(C)C2CCC1(CS(=O)O)C(=O)C2.[Ag] (configuration not stated),99% (active),99% (active),99.2% (active),100% (active),99% (active),99.5% (active),100% (active),99% (active),99.5% (active),99% (active),99% (active),98.7% (active),99% (active),99% (active),99.5% (active),100% (active),99% (active),99.6% (active)
COc1ccccc1NC(=O)CC(=O)N1N=C(c2ccccc2)C(N=Nc2ccc(Cl)cc2)C1=O (configuration not stated),20% (inactive),20% (inactive),-5.1% (inactive),21% (inactive),21% (inactive),0.6% (inactive),25% (inactive),25% (inactive),-2% (inactive),12% (inactive),12% (inactive),-41.2% (inactive),15% (inactive),15% (inactive),1% (inactive),6% (inactive),6% (inactive),-8.05% (inactive)
COc1cccc(OC)c1C(=O)/C=C/c1ccccc1,-3% (inactive),62% (inactive),66.7% (inactive),-1% (inactive),66% (inactive),45% (inactive),1% (inactive),62% (inactive),69.9% (inactive),-7% (inactive),47% (inactive),55.4% (inactive),-5% (inactive),70% (active),50.9% (inactive),1% (inactive),71% (active),79.1% (active)
O=C(CSc1nnc(-c2ccc(N=Cc3ccc(Cl)cc3)cc2)o1)Nc1ccc(Cl)cc1Cl,14% (inactive),99% (active),95.8% (active),-1% (inactive),99% (active),99.2% (active),17% (inactive),100% (active),95.9% (active),27% (inactive),99% (active),91.2% (active),12% (inactive),100% (active),98.5% (active),30% (inactive),99% (active),97.9% (active)
CCOC1(OCC)C(C)C(c2ccccc2)C(c2ccccc2)C1C (configuration not stated),-3% (inactive),-1% (inactive),79.3% (active),-6% (inactive),-4% (inactive),98.8% (active),-8% (inactive),13% (inactive),8.1% (inactive),-4% (inactive),-2% (inactive),98.5% (active),-8% (inactive),-5% (inactive),99% (active),-9% (inactive),9% (inactive),98.7% (active)
O=C1c2ccccc2C(=O)c2c(NCCNCCO)ccc(O)c21,37% (inactive),93% (active),85% (active),19% (inactive),94% (active),84.7% (active),51% (inactive),91% (active),86.5% (active),53% (inactive),60% (inactive),49.7% (inactive),44% (inactive),86% (active),85.3% (active),24% (inactive),88% (active),85.8% (active)
CN(C)C(=S)/N=c1\ss/c(=N\C(=S)N(C)C)n1-c1ccc(Cl)cc1,9% (inactive),9% (inactive),94.2% (active),14% (inactive),-7% (inactive),92.1% (active),7% (inactive),13% (inactive),95.7% (active),5% (inactive),-10% (inactive),72.3% (active),3% (inactive),-2% (inactive),90% (active),8% (inactive),29% (inactive),96.2% (active)
CCCC(/C=N/N=C(N)N)=N\N=C(N)N,-24% (inactive),-8% (inactive),-24.1% (inactive),-11% (inactive),4% (inactive),-8.95% (inactive),-1% (inactive),-30% (inactive),-14.3% (inactive),10% (inactive),0% (inactive),-33.1% (inactive),-12% (inactive),-2% (inactive),-8.95% (inactive),4% (inactive),-1% (inactive),-10.6% (inactive)
O=c1cccccc1[O-].O=c1cccccc1[O-].O=c1cccccc1[O-].[Dy+3],19% (inactive),19% (inactive),92.8% (active),18% (inactive),18% (inactive),92.8% (active),14% (inactive),14% (inactive),91.6% (active),10% (inactive),10% (inactive),80.2% (active),7% (inactive),7% (inactive),93.2% (active),10% (inactive),10% (inactive),92% (active)
NC(=O)NOCC1NC(=O)NC1=O (configuration not stated),-24% (inactive),-4% (inactive),-4.95% (inactive),-10% (inactive),-13% (inactive),-13.1% (inactive),-16% (inactive),-10% (inactive),-21.4% (inactive),8% (inactive),-2% (inactive),-11.1% (inactive),-3% (inactive),-3% (inactive),-21.8% (inactive),1% (inactive),8% (inactive),-16.3% (inactive)
CC(C)(CC#N)c1cc(CC(C)(C)c2cc(CC(C)(C)c3cc(CC(C)(C)C4(C)OCCO4)no3)no2)no1,-2% (inactive),2% (inactive),16.8% (inactive),-4% (inactive),-2% (inactive),2.6% (inactive),-2% (inactive),6% (inactive),-17.4% (inactive),1% (inactive),-4% (inactive),0.5% (inactive),-3% (inactive),0% (inactive),-1.9% (inactive),-2% (inactive),-8% (inactive),12.8% (inactive)
Cn1cnc([N+](=O)[O-])c1Sc1nnnn1-c1ccccc1,53% (inactive),86% (active),82% (active),29% (inactive),70% (active),75.8% (active),47% (inactive),71% (active),68.7% (inactive),32% (inactive),51% (inactive),36.1% (inactive),42% (inactive),75% (active),80.8% (active),60% (inactive),91% (active),80.5% (active)
Nc1ccc2c(c1)[nH]c(=O)c1c(Cl)cccc12,-108% (inactive),47% (inactive),84.5% (active),-41% (inactive),-26% (inactive),41% (inactive),-58% (inactive),-33% (inactive),21.4% (inactive),-46% (inactive),-39% (inactive),48.5% (inactive),-50% (inactive),-42% (inactive),4.8% (inactive),-87% (inactive),-45% (inactive),55.5% (inactive)
CC1(c2ccccc2)Nc2ccccc2C1=Nc1ccccc1 (configuration not stated),-1% (inactive),34% (inactive),93.5% (active),-4% (inactive),30% (inactive),97.7% (active),-3% (inactive),54% (inactive),96.3% (active),-8% (inactive),75% (active),97.2% (active),-7% (inactive),77% (active),95.8% (active),-2% (inactive),86% (active),97.3% (active)
C[CH2][Sn]([CH2]C)([O]C(=O)c1ccccc1OC)[O][Sn]([CH2]C)([CH2]C)[O]C(=O)c1ccccc1OC,36% (inactive),78% (active),51.6% (inactive),35% (inactive),87% (active),41% (inactive),33% (inactive),83% (active),42.2% (inactive),20% (inactive),62% (inactive),20.8% (inactive),35% (inactive),94% (active),32.1% (inactive),38% (inactive),84% (active),72.8% (active)
Cc1cc2c(C(C)C)c(O)c(O)c3coc(/c1=c1/c(C)cc4c(C(C)C)c(=O)c(=O)c5coc1c45)c32,-1% (inactive),97% (active),98.9% (active),23% (inactive),99% (active),99.2% (active),25% (inactive),99% (active),99% (active),-25% (inactive),98% (active),98.8% (active),-3% (inactive),97% (active),98.5% (active),29% (inactive),98% (active),99.2% (active)
CCCCNC(=S)N/N=C/c1cccc(C)n1,-3% (inactive),98% (active),1.35% (inactive),-8% (inactive),98% (active),32.5% (inactive),-16% (inactive),98% (active),59.2% (inactive),-11% (inactive),99% (active),17.4% (inactive),-27% (inactive),97% (active),42.5% (inactive),8% (inactive),99% (active),-11.1% (inactive)
Cc1ccc(/C=C/C(=O)/C=C/c2ccc(C)o2)o1,50% (inactive),97% (active),65.8% (inactive),45% (inactive),99% (active),71.3% (active),49% (inactive),97% (active),75% (active),42% (inactive),81% (active),39% (inactive),47% (inactive),68% (inactive),75% (active),62% (inactive),98% (active),92.4% (active)
O=C(O)c1ccc2c(c1)CCCC2,-154% (inactive),-116% (inactive),16.2% (inactive),-55% (inactive),-53% (inactive),6.3% (inactive),-66% (inactive),-58% (inactive),9.5% (inactive),-60% (inactive),-61% (inactive),52% (inactive),-75% (inactive),-70% (inactive),-12.9% (inactive),-143% (inactive),-101% (inactive),21.4% (inactive)
